# LDHA block: inhibitors of human lactate dehydrogenase A; P00338; purified LDHA, NADH/diaphorase-resazurin fluorescence; stronger effect = lower value; activity change, % (values are at about 110 or 230 µM); 480,000 compounds, 0.15% hits; in the data active = activity change below about -30%; inconclusive = mostly about -25% to -30%;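 also: plate controls were DMSO wells for no effect and wells without enzyme for full effect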
#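 LDH5 2 nM; NADH 0.06 mM, pyruvate 0.2 mM; 200 mM Tris pH 7.4, EDTA, Tween-20; 5 min RT. Detection: diaphorase 0.133 mg/mL + resazurin 37 µM, fluorescence ex540/em590 at 0 and 20 min; normalized to enzyme-free and DMSO wells.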
# S2 tox: cell viability loss in ATXN counter-screen | S2 cells (HEK-293 line with an ATXN2-luciferase reporter) viability, CellTiter-Fluor protease fluorescence, 24 h | 400,000 compounds, 0.49% hits | Potency, µM (titrated, usually from 56.7 µM), usual class: cytotoxic | AID 651635; also: potency is read from the fitted curve at half-maximal effect; nearly all actives have a fitted effect of over 40% in size
# ATXN2 expr inh: inhibitors of ATXN2 expression | Potency, µM (highest dose often 57 µM), without a hit: at the top dose activity change, negative = inhibition, actives largely listed as inhibitors | 360,000 compounds, 0.72% hits | HEK-293 ATXN2-luciferase reporter, luminescence, 24 h; also: potency is read from the fitted curve at half-maximal effect; % is scaled to controls: 0 for no effect and ±100 for the full control effect; nearly all actives have a fitted effect of over 55% in size
#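 ATXN2-luciferase reporter cells (luciferase flanked by upstream and downstream ATXN2 gene portions) were treated 24 h at 37 °C with compounds at up to 57 uM. SteadyGlo luminescence gave expression; GF-AFC fluorescence gave viability.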
# HepG2 viability: kills HepG2 cells in TGF-b inhibitor counter-screen | Potency, µM (titrated, usually from 46.1 µM), inactives show top-dose activity change, negative = cytotoxicity, usual class: cytotoxic | 410,000 compounds, 0.76% hits | HepG2 CAGA-GFP viability, ATP luminescence, 18 h; also: potency is read from the fitted curve at half-maximal effect
#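 HepG2 CAGA-GFP cells (1000/well, DMEM with 1% FBS) received compound, then TGF-beta at 500 pg/mL final, and were incubated 18 hours at 37 degrees C. Viability was read by CellTiter-Glo luminescence. Media-only wells were set as complete cell-killing and DMSO as no toxicity.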
# TGFb inhibitor: inhibitors of TGF-b signaling; Potency, µM (doses to about 46.1 µM), without a hit: top-dose activity, negative = inhibition, actives largely listed as inhibitors; HepG2 CAGA-GFP TGF-b/SMAD3 reporter, GFP fluorescence, 18 h; TGF-beta stimulated, 500 pg/mL final; 410,000 compounds, 1.2% hits; also: potency is read from the fitted curve at half-maximal effect; % is scaled to controls: 0 for no effect and ±100 for the full control effect; nearly all actives have a fitted effect of over 65% in size
#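 HEPG2 CAGA-GFP cells (1000/well, DMEM with 1% FBS) were pre-incubated 2 h at 37 degrees C, given compound by pin tool, then stimulated with TGF-beta at 500 pg/mL final for 18 h before per-cell GFP fluorescence imaging.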
# mIDH1 inhibitor: blocks human mutant IDH1 R132H enzyme; O75874; IDH1-R132H enzyme, NADPH consumption, diaphorase/resazurin fluorescence; Potency, µM (titrated, usually from 76.6 µM), without a hit: at the highest dose activity change, negative = inhibition, hits mostly inhibitors; 390,000 compounds, 0.093% hits; AID 602179; also: potency is read from the fitted curve at half-maximal effect; % is scaled to controls: 0 for no effect and ±100 for the full control effect; nearly all actives have a fitted effect of over 65% in size
# Target sequence (O75874 whole entry R132H, stated change not applied): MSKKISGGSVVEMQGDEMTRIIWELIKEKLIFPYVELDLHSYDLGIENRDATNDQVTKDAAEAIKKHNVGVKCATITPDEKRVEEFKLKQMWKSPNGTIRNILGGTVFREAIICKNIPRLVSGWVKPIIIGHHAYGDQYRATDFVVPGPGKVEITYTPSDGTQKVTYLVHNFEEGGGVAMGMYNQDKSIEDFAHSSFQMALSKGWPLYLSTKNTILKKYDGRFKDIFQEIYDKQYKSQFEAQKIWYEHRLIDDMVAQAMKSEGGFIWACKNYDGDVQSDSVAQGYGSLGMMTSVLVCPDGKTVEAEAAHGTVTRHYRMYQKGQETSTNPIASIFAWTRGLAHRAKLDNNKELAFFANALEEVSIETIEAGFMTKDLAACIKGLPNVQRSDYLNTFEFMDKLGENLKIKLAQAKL
#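 IDH1-R132H (0.5 ug/mL) preincubated 30 min with compound, then NADPH (0.016 mM) and alpha-KG (2 mM) added; 80 min at RT, pH 7.5. Remaining NADPH coupled via diaphorase/resazurin to fluorescence (540/590 nm); concentration-response curves normalized to no-enzyme control.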
# * = called active by the depositor; i = inactive; ? = inconclusive; nt = no result shown; ! = a repeat was not active. Rows were chosen to be rich in hits. Some 2.2% of all compounds tested hit in one or more screens of this group. Unless noted, calls follow the shape of the dose curve; as a rule, active = well fitted curve in the direction sought with a large enough effect; inconclusive = small, poorly fitted or top-dose-only effect, or another doubt; inactive = no such curve, though single readings can be large; an effect the other way counts as inactive or inconclusive.
SMILES,LDHA block,S2 tox,ATXN2 expr inh,HepG2 viability,TGFb inhibitor,mIDH1 inhibitor
CCOC(=O)/C(=C\c1ccc([N+](=O)[O-])o1)NC(=O)c1ccccc1,-1.2,?,-21.2%,11.2µM*,?,2.2%
COc1ccc(NC(=O)COC(=O)c2ccc3c(c2)OCO3)c(OC)c1,-3.6,i,?,-4.7%,18.2%,0.0%
C[C@H](CO)N1C[C@H](C)[C@@H](CN(C)Cc2ccncc2)Oc2c(NS(=O)(=O)c3ccccc3)cccc2C1=O,1.8,i,17.1%,-2.0%,-3.6%,9.4%
Cc1ncc(CO)c(/C=N/NC(=S)Nc2ccc(F)cc2)c1O,1.3,i,?,-28.1%,-14.7%,2.7%
Cc1cc(N2CCN(C)CC2)nc2ccc(NC(=S)NCCCN3CCc4ccccc4C3)cc12,0.1,17.8µM*,31.6µM*,-22.5%,-6.2%,2.2%
CC(C)c1ccc(NC(=O)c2cc(S(=O)(=O)NCCC3=CCCCC3)ccc2F)cc1,0.3,?,?,12.6µM*,?,-5.8%
Oc1ccc(NC(=S)N=Nc2c(O)[nH]c3ccc(Br)cc23)cc1,1.9,?,?,22.4µM*,?,-10.8%
CCC(CC)COC(=O)C(C#N)c1nc2ccccc2nc1N1CCN(CC)CC1 (configuration not stated),10.2,28.2µM*,?,-111.7%,?,3.4%
COCCNc1nc(NCc2ccccc2OC)c2sccc2n1,-19.4,?,?,-25.5%,1.0%,nt
CCCCC[C@H]1CN(C2CCCCC2)C(=O)[C@@H]1CC(=O)NCc1ccccc1,1.2,nt,?,15.8µM*!,11.2µM*,5.9%
O=C1/C(=C/c2ccccc2)SC(=S)N1C1CCS(=O)(=O)C1 (configuration not stated),2.1,i,-25.2%,-36.3%,-29.0%,10.4%
CN(C)CCCNc1nc2cc(-c3ccc(F)cc3)sc2c(=O)n1C,-2.4,?,20µM*,-84.5%,?,nt
CC(=O)N(C1=C(N)C(=O)c2ccccc2C1=O)C(C)C,40.1,i,-27.5%,-12.7%,-9.7%,12.7%
COc1cc(CNC(C)c2ccccc2)cc(Br)c1OCc1ccc(F)cc1 (configuration not stated),-0.2,nt,?,22.4µM*,?,-5.5%
CCCCCc1ccc(C(=O)CCCC)c(=S)[nH]1,-1.1,?,?,-32.7%,-4.5%,1.6%
Cc1nc(SCC(=O)N2CCCCCC2)c2c(=O)n(C)c(=O)n(CC(C)C)c2n1,1.2,i,nt,-48.1%,15.8µM*,5.4%
CCCC1=NN2C(=N)/C(=C\c3cc(C)n(-c4cccc(C)c4)c3C)C(=O)N=C2S1,-1.4,i,8.6%,3.55µM*,-4.2%,6.2%
COc1ccc(-n2sc3ccc(F)cc3c2=O)cc1,0.0,25.1µM*,?,-64.7%,?,-9.1%
Cc1cc(NC(=O)c2cncc(Br)c2)ccc1NC(=O)c1cc2ccccc2o1,-0.9,15.8µM*,?,-23.9%,-13.8%,-7.2%
O=C(NNC(=O)c1ccc(Cl)c(Cl)c1)c1ccncc1,-1.0,i,6.0%,4.47µM*,-28.2%,9.9%
O=c1c2cc([N+](=O)[O-])ccc2sn1-c1ccccc1,-15.2,i,22.9%,-7.4%,-12.2%,1.0%
CC(NCc1ccc(OCc2ccc(Cl)cc2)cc1)C(O)c1ccccc1 (configuration not stated),-3.8,?,?,15.8µM*,14.1µM*,-2.2%
Cc1ccc(-n2nnnc2CNC(=O)C(C)(C)C)cc1C,-0.7,nt,nt,0.1%,7.3%,15.5%
COc1ccc(-c2csc(NC(=O)c3ccc(OCC(=O)N4CCOCC4)c(OC)c3)n2)cc1OC,-3.4,?,15.8µM*,-21.1%,0.0%,0.0%
COc1ccc(-c2cc3nc(NCCCN(C)C)n(C)c(=O)c3s2)c(C)c1,-6.0,i,-23.8%,3.55µM*,?,nt
CCOC(=O)c1ccc(N=Nc2c(C)[nH]n(-c3ccccc3)c2=O)cc1,-10.3,i,nt,7.0%,24.6%,2.0%
NNC(=O)CSc1cccc2cccnc12,-2.5,i,1.8%,-12.9%,4.9%,2.1%
Oc1ccccc1C(Nc1nccs1)c1ccc2cccnc2c1O (configuration not stated),4.1,i,7.08µM*,-16.7%,?,-1.3%

# Source: PubChem BioAssay
